From PubChem BioAssay (Tox21)
Inconclusive results are not listed. The source made the active and inactive calls. Unless noted, calls come from the whole dose curve; as a rule, active = well fitted curve in the direction sought with a large enough effect in the repeat runs; inconclusive = weak or mixed curves; inactive = no such curve, though single readings can be large; an effect the other way counts as inactive or inconclusive.

Assays:
[1] = qHTS assay to identify small molecule antagonists of the constitutive androstane receptor (CAR) signaling pathway - cell viability counter screen (AID 1224837); note: series mostly up to about 92 µM; nearly all actives have a fitted effect of over 45% in size
In short: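 HepG2 cells stably expressing hCAR and a CYP2B6-2.2kb reporter were plated and pre-incubated 4 hr at 37 C/5% CO2, then given compounds at 15 concentrations plus 50 nM CITCO (final). After 23 hr, viability was read by CellTiter-Fluor fluorescence.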

[2] = qHTS assay to identify small molecule antagonists of the estrogen related receptor signaling pathway with the pleiotropic PPARgamma coactivator (PGC) from Tox21 10K library - cell viability counter screen (AID 1224840; active = well fitted cell-killing curve with a large enough effect in the repeat runs, not every such curve was filed as active; note: nearly all actives have a fitted effect of over 40% in size)
In short: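 PGC/ERR cells were seeded at 2,000 cells/well and left 6 hours at 37 C/5% CO2 before pin-tool addition of compounds in DMSO. After 17.5 hours at 37 C, CellTiter-Fluor was added and fluorescence read 30 minutes later.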

[3] = qHTS assay to identify small molecule antagonists of the estrogen related receptor signaling pathway with the pleiotropic PPARgamma coactivator (PGC) from Tox21 10K library (AID 1224841; call rule not given here; note: series mostly up to about 92 µM; actives are mostly falling curves and most rising ones were filed inactive; nearly all actives have a fitted effect of over 50% in size)
In short: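 PGC/ERR reporter cells were seeded at 2,000 cells/well and held 6 hours at 37 C/5% CO2 before pin-tool addition of compounds in DMSO. After 18 hours at 37 C, One-Glo was added and luminescence read after 30 minutes at room temperature.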

[4] = qHTS assay to identify small molecule agonists of the estrogen related receptor signaling pathway with the pleiotropic PPARgamma coactivator (PGC) from Tox21 10K library (AID 1224842); note: nearly all actives have a fitted effect of over 15% in size
In short: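 Luminescence from One-Glo (30 min, room temperature) measured after PGC/ERR cells had 18 h at 37 C with pinned compound (23 nL in DMSO). Cells had been seeded at 2,000 per well and pre-incubated 6 h.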

[5] = biological target: Thyrotropin receptor (Homo sapiens) (UniProt P16473); assay: qHTS assay to identify small molecule agonists of the thyroid stimulating hormone receptor (TSHR) signaling pathway (AID 1224843; calls by dose curve; note: nearly all actives have a fitted effect of over 45% in size)
Chain of Thyrotropin receptor (Homo sapiens) (P16473 whole entry, looked up): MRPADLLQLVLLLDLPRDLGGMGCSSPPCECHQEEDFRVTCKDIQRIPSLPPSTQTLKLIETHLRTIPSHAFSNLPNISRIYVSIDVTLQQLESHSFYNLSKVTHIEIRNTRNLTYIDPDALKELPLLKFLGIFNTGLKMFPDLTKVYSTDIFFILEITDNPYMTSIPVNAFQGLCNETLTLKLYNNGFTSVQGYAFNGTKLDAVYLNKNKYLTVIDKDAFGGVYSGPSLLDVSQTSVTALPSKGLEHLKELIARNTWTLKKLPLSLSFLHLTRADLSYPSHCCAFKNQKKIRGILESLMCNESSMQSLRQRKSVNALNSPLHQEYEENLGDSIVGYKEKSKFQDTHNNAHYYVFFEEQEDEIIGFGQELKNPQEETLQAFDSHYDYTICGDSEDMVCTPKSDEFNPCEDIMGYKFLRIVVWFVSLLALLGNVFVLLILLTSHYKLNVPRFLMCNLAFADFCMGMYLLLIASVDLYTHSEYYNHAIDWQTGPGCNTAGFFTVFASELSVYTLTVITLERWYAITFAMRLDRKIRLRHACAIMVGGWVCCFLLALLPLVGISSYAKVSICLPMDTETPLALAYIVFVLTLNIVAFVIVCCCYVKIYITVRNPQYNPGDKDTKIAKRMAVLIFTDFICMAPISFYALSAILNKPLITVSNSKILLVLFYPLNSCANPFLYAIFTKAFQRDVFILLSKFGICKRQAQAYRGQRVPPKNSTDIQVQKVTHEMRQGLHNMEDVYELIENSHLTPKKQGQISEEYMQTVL
In short: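 HEK293 cells stably bearing the thyrotropin receptor were plated at 800 cells/well and challenged with compound (30 min, RT). Accumulated cAMP was quantified via cAMP-d2 competing for cryptate-tagged antibody.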

[6] = qHTS assay to identify small molecule agonists of the hypoxia (HIF-1) signaling pathway - cell viability counter screen (AID 1224844; calls by dose curve; note: nearly all actives have a fitted effect of over 50% in size)
In short: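 HRE-bla ME-180 cells in medium with 0.5% dialyzed FBS were preincubated 5 hrs at 37C, exposed to compounds for 17 hrs, then viability was read as CellTiter-Glo luminescence after 30 min at room temperature, in the reporter wells.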

[7] = qHTS assay to identify small molecule agonists of H2AX (AID 1224845; active = well fitted activation curve with a large enough effect in the signal ratio in the repeat runs, not every such curve was filed as active; the % refers to the signal ratio)
In short: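 Phospho-H2AX Ser139 measured by HTRF (ex 320 nm; em 665 and 620 nm) after 24 hr antibody incubation. Compounds, 15 concentrations, 0.76% DMSO, were applied to CHO-K1 cells for 3hr at 37C before lysis.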

[8] = qHTS assay to identify small molecule agonists of the hypoxia (HIF-1) signaling pathway (AID 1224846; active = well fitted activation curve with a large enough effect in the signal ratio in the repeat runs, not every such curve was filed as active; the % refers to the signal ratio)
In short: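 HRE-bla ME-180 cells (beta-lactamase reporter under hypoxia response element) were plated at 2,000 cells/well in medium with 0.5% dialyzed FBS, rested 5 hrs, then given compounds in DMSO for 17 hrs at 37C, 5% CO2. Reporter induction was read with CCF4-AM FRET substrate.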

[9] = qHTS assay to identify small molecule agonists of H2AX - cell viability counter screen (AID 1224847; calls by dose curve;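 note: wild-type CHO-K1 cells; top concentration of the series differs between compounds; nearly all actives have a fitted effect of over 30% in size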)
In short: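 After overnight plating of 1000 CHO-K1 cells per well, a 15-concentration compound series was applied for 3 hr at 37C. Luminescence from CellTiter-Glo, read following 30 min at room temperature, reflected cell viability.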

[10] = qHTS assay to identify small molecule antagonists of the estrogen related receptor (ERR) signaling pathway from Tox21 library (AID 1224848); note: nearly all actives have a fitted effect of over 50% in size
In short: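 Reading was by luminescence 30 min after ONE-Glo addition. Before that, ERR cells at 2,000 per well had rested 6 h at 37 C/5% CO2 and then received pin-tooled compounds in DMSO for 18 h at 37 C.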

[11] = qHTS RealTime-Glo MT Cell Viability Assay in HepG2 cells - 24 hour (AID 1224867); note: nearly all actives have a fitted effect of over 50% in size
In short: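 Viability was tracked continuously by NanoLuc luminescence from prosubstrate reduced by living HepG2 cells, at successive time points over 40 h of compound exposure. Cells with reagent were preincubated 5 h at 37 °C before compound addition.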

[12] = qHTS RealTime-Glo MT Cell Viability Assay in HEK293 cells - 32 hour (AID 1224868)
In short: (§1)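 Viability tracked continuously by luminescence as live cells reduce a prosubstrate for NanoLuc; HEK293 cells preincubated 5 h, compound-treated at 37 C, and read at 0, 8, 16, 24, 32 and 40 h.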

[13] = A CellTox Green Cytotoxicity Assay to monitor cytotoxicity in HEK293 cells - 0 hour (AID 1224869); note: nearly all actives have a fitted effect of over 50% in size
In short: (§2)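 HEK293 cells premixed with CellTox Green dye were seeded at 600 cells/well and left 5 h at 37 C/5% CO2 before pin transfer of 23 nL compound in DMSO. Fluorescence from dye bound to dead-cell DNA was read during 40 h treatment.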

[14] = A CellTox Green Cytotoxicity Assay to monitor cytotoxicity in HEK293 cells - 40 hour (AID 1224871); note: nearly all actives have a fitted effect of over 45% in size
In short: as §2

[15] = qHTS RealTime-Glo MT Cell Viability Assay in HEK293 cells - 16 hour (AID 1224872)
In short: as §1

[16] = qHTS RealTime-Glo MT Cell Viability Assay in HepG2 cells - 8 hour (AID 1224873); note: nearly all actives have a fitted effect of over 55% in size
In short: (§3)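 Real-time viability: cells seeded at 600 per well together with NanoLuc and cell-permeant prosubstrate, compounds added after 5 h incubation. Luminescence tracked at 0, 8, 16, 24, 32 and 40 h of exposure.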

[17] = qHTS RealTime-Glo MT Cell Viability Assay in HepG2 cells - 40 hour (AID 1224870); note: nearly all actives have a fitted effect of over 50% in size
In short: as §3

[18] = biological target: Nuclear receptor subfamily 1 group I member 3 (Homo sapiens) (UniProt Q14994); assay: qHTS assay to identify small molecule antagonists of the constitutive androstane receptor (CAR) signaling pathway (AID 1224838); note: nearly all actives have a fitted effect of over 40% in size
Chain of Nuclear receptor subfamily 1 group I member 3 (Homo sapiens) (Q14994 whole entry, looked up): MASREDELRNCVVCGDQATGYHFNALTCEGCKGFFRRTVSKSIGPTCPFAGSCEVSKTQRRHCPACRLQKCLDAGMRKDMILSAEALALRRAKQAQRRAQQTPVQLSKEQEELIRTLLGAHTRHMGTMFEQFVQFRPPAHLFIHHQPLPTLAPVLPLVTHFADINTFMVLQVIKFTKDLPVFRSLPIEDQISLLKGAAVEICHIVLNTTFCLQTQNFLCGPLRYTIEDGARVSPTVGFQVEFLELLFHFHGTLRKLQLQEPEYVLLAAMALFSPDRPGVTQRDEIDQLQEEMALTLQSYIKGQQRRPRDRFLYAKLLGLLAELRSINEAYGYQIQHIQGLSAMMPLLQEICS
In short: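 HepG2 cells stably co-transfected with hCAR and a CYP2B6-2.2kb luciferase reporter were seeded 4 h before compound addition at 15 concentrations. Cells were stimulated with 50 nM CITCO (final) for 24 h at 37 C; luciferase luminescence was then read.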

[19] = biological target: Nuclear receptor subfamily 1 group I member 3 (Homo sapiens) (UniProt Q14994); assay: qHTS assay to identify small molecule agonists of the constitutive androstane receptor (CAR) signaling pathway (AID 1224839);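 note: HepG2 cells stably carrying human CAR and a CYP2B6 luciferase reporter; series mostly up to about 92 µM; nearly all actives have a fitted effect of over 15% in size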
In short: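 Using human hepatoma HepG2 cells engineered with hCAR and a CYP2B6-2.2kb reporter, 15-concentration compound series were incubated 24 h alongside PK11195 at 0.75 uM final, with luminescence quantified afterwards.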
% is set by controls: 0 for no effect and ±100 for the full control effect.

O=c1ccc(=O)[nH][nH]1
inactive: Potency [1] | Potency [2] | Potency [3] | outcome [4] | Potency [5] | Potency [6] | Potency [7] | outcome [8] | Potency [9] | Potency [10] | outcome [11] | Potency [12] | Potency [13] | Potency [14] | outcome [15] | outcome [16]

CC(C)N1C(=O)c2ccccc2NS1(=O)=O
inactive: Potency [1] | Potency [2] | Potency [3] | outcome [4] | Potency [5] | Potency [6] | outcome [8] | Potency [9] | Potency [10] | outcome [11] | Potency [12] | Potency [13] | outcome [17] | Potency [14] | outcome [15] | outcome [16]

Cc1cc(-c2cc(C)c(N)c(C)c2)cc(C)c1N
inactive: Potency [1] | Potency [18] | Potency [19] | Potency [2] | Potency [6] | outcome [8] | outcome [11] | Potency [12] | Potency [13] | Potency [14] | outcome [15] | outcome [16]

CCOP(=S)(OCC)SCCSCC
inactive: Potency [1] | Potency [18] | Potency [19] | Potency [2] | Potency [6] | outcome [8] | Potency [9] | outcome [11] | Potency [12] | Potency [13] | Potency [14] | outcome [15] | outcome [16]

C=C(C)CCl
inactive: Potency [1] | Potency [18] | Potency [19] | Potency [2] | activity change, negative = cytotoxicity [6] -1.52% [at 6.97 µM] | outcome [8] | outcome [11] | Potency [12] | Potency [13] | Potency [14] | activity change, negative = cytotoxicity [15] 7.57% [at 6.97 µM] | outcome [16]

OCCN(CCO)CCO
inactive: Potency [1] | Potency [18] | Potency [2] | Potency [5] | Potency [6] | Potency [7] | outcome [8] | outcome [11] | Potency [12] | Potency [13] | Potency [14] | outcome [15] | outcome [16]

COP(N)(=O)SC (stereo not given)
inactive: Potency [1] | Potency [18] | Potency [19] | Potency [2] | Potency [6] | outcome [8] | Potency [9] | outcome [11] | Potency [12] | Potency [13] | outcome [17] | Potency [14] | outcome [15] | outcome [16]

CC(C#N)CCC#N (stereo not given)
inactive: Potency [1] | Potency [2] | Potency [3] | outcome [4] | Potency [5] | Potency [6] | Potency [7] | outcome [8] | Potency [9] | Potency [10] | outcome [11] | Potency [12] | Potency [13] | outcome [17] | Potency [14] | outcome [15]

CCCCCOC(=O)c1ccccc1C(=O)OCCCCC
inactive: Potency [1] | Potency [18] | Potency [19] | Potency [2] | Potency [6] | outcome [8] | Potency [9] | outcome [11] | Potency [12] | Potency [13] | Potency [14] | outcome [15] | outcome [16]

Nc1ccc(Br)cc1
inactive: Potency [1] | Potency [18] | Potency [2] | Potency [5] | Potency [6] | Potency [7] | outcome [8] | Potency [9] | outcome [11] | Potency [12] | Potency [13] | outcome [17] | Potency [14] | outcome [15] | outcome [16]
